System: PPARg:RXRa 270nM:90nM, anti-RXR (NR concentration 270 nM, RXRa partner concentration 90 nM)
Experiment: PBM binding z-score (relative to random genomic background probes); higher = stronger binding; sequences stand for … in GC…GCGATTGACAGCGTAGAATGAAGG
Method in brief: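 Antibodies against each partner of ligand-free nuclear receptor dimers (one per run) detected binding on custom Agilent 4×180K protein-binding microarrays after 1 h incubation. The double-stranded probes had 34-nt variable regions carrying direct-repeat seeds, single-nucleotide variants, half-site ablations and random human genomic background sequences. Binding z-scores, from regression-normalized fluorescence, use the random background probes as reference.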

Sequence	PBM binding z-score
CCGACTGGGCCAAGGTCATTGATCAGTCAAAGCA	3
CAAACTAGGTCACGCAAGGTCAAAGTCGAATGAC	7.79
GCTGCTACGTCAGGTTGGTCAGCTAACGGGTACG	-0.954
TCTCGGAGGACAAGAAAGGTCAGAGCTCGACATC	2.26
ACAATGAGGTTATACGTAGATCAGGGAAGAAAGT	1.69
GCGACTGGGGCAAAGCAGGTGACCATAAGGTTGG	1.27
ACCGAAAGGTCGAGGTGAGTATAGAGAAAGGGAA	3.78
ATACCAAGGCGATCGTGAGGTCGTTGATACTAAC	-0.337
TCAGACAGGTGAAGGTAACTCACGTACGCAGTCG	2.09
TCATATAAGTAAAGGTGAAAGTCGAACGATATGA	2.93
CGAACTAGGTTATCCAGGACAGTGAATACATTGA	2.24
GGAACGAGGGCAAGTTGATAGCCGAGTTTGATGG	1.09
CGAATTAGGTCATCCAGGACAGTGAATACATTGA	6.52
TGAATGAGGTTATAAGATCAGGGGACGTTGCAAA	1.96
ATATGTAGGTTAGCGGGTCATTCAGTTTGCGCAT	5.6
GCTTACGGGTCAAAGGTTATAGCGTGAATAGAAT	9.25
CAGCCTAGGTCAGGTCCAGTATAGGAGGAACGTT	0.541
ACTATAAGTTGACTTAGGGCAACCGATACGACGC	0.205
ATCTTTAGGTAAAGATAGTTCAGTGAATGCAAAT	0.465
TCTGATAGGTCAACGATGGTCAGCTAATCTGCTA	4.48
TAGCCTAGGTCATGCGGGCCAGTTTAGTGTCGGC	2.02
GCGACTGGGGCAAAGCAGCTTACCATAAGGTTGG	1.18

Source: the supplement of paper PMC6555819
